ssDAF-12 act = S. stercoralis DAF-12 nuclear receptor activators, primary screen, cell-based, luminescence, HEK293, GRIP1 co-expression, lit1-tk-luc; HEK293 ssDAF-12/GRIP1 lit1-tk-luc reporter; % of 3 µM dafachronic acid response; 1% of 370,000 active; Nuclear hormone receptor DAF-12 (Strongyloides stercoralis); activation, % at 6.8 µM;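 active means activation above the mean over all tested compounds plus 3 SD, cut at about 0.9% in these data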;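 further: 0% = DMSO-only wells and 100% = 3 µM delta7-dafachronic acid wells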
hgDAF-12 ag = H. glycines DAF-12 receptor agonists, primary screen, cell-based, luminescence, HEK293, GAL4 fusion, UAS-luciferase. HEK293 GAL4-hgDAF12 UAS-luciferase reporter, agonist luminescence; normalized to butyrate control. activation, % at 6.8 µM. 1.8% of 370,000 active;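 active means activation above a cutoff set at the mean of all screened compounds plus 3 SD, cut at about 10% in these data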;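 further: 0% = DMSO wells and 100% = sodium butyrate wells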
DAX1 inh-1 = DAX1 (NR0B1) inhibitors, primary screen, cell-based, HEK293, Gal4-DAX1, luciferase luminescence. Nuclear receptor subfamily 0 group B member 1 (Homo sapiens), P51843. HEK293 Gal4-DAX1 luciferase reporter. inhibition, % at 6.75 µM. 0.99% of 340,000 active;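 active means inhibition above the mean over all tested compounds plus 3 SD, cut at about 4.2% in these data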;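 further: 0% = DAX1-transfected cells with DMSO and 100% = empty-vector control cells with DMSO; inhibition shows as a rise in luminescence from relieved DAX1 repression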
Target sequence (P51843 207-470 limits assumed): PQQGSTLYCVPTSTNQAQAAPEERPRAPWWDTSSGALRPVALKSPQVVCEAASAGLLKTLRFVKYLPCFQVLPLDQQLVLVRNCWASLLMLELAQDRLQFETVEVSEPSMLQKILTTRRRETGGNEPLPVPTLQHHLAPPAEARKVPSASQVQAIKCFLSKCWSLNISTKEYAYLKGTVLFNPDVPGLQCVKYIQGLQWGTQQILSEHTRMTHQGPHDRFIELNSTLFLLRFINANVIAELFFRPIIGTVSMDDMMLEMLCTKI
PolyA inh = polyadenylation inhibitors in yeast reporter cells, primary screen, luminescence, S. cerevisiae; S. cerevisiae SKY197-pL101 polyadenylation reporter, beta-gal luminescence; efflux-impaired pdr1/pdr3 knockout yeast; score 100 = 6 SD above DMSO; activity score, % at 12 µM; 0.02% of 300,000 active; AID 1875, 2009;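 active means lowest replicate activity score at least 50, where 100 means six control SD above control mean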;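 further: yeast exposed to compound for 9 h at 30 °C; higher score means more reporter readthrough which indicates perturbed polyadenylation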
DAX1 inh-2 = DAX1 (NR0B1) inhibitors on StAR promoter, primary screen, cell-based, luminescence, SF-1 (NR5A1), full-length DAX-1. HEK293T StAR-luciferase reporter, SF-1/DAX-1 repression relief. inhibition, % at 6.8 µM. 1.1% of 370,000 active;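 active means inhibition above the mean over all tested compounds plus 3 SD, cut at about 3.6% in these data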;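 further: 0% = DAX-1 cells with DMSO and 100% = cells lacking DAX-1 with DMSO; higher inhibition means more luminescence from relief of DAX-1 repression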
hcDAF12 agonist = H. contortus DAF-12 nuclear receptor activators, primary screen, cell-based, luminescence, HEK293, lit1-tk-luc reporter; AID 652067, 2013; 1.4% of 370,000 active; activation, % at 6.8 µM; HEK293 hcDAF-12 lit1-tk-luc reporter; 0% DMSO, 100% Δ7-dafachronic acid;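 active means activation above the mean of all tested compounds plus 3 SD, cut at about 5.5% in these data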;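 further: 100% = response to 3 µM Δ7-dafachronic acid high control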
DAX1 inh confirm = DAX1 (NR0B1) inhibitors relieving SF-1 repression, confirmation, cell-based, luminescence, HEK293T, full-length DAX-1, SF-1 activated StAR promoter. inhibition, % at 6.8 µM. shares compounds with DAX1 inh-2. HEK293T StAR-promoter luciferase reporter, SF-1/DAX-1 repression. 87% of 2,400 active;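 active means inhibition above the average of every tested compound plus 3 SD, cut at about 3.8% in these data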;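 further: 0% = DAX-1 cells with DMSO and 100% = no DAX-1 control cells with DMSO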
Target sequence (P51843 whole entry, looked up): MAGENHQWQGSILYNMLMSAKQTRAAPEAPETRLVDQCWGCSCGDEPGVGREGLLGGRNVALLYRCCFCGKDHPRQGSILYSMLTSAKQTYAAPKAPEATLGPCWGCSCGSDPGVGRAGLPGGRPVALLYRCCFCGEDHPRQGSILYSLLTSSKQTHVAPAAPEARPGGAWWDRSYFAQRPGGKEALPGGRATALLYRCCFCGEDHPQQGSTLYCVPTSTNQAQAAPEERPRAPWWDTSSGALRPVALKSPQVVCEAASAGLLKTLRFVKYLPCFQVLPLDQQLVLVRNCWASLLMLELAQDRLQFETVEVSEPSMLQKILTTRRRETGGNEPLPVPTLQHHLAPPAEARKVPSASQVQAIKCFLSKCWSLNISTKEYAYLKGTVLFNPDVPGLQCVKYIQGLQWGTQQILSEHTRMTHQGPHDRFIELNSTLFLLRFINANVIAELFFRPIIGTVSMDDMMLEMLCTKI
SF1 mutant ctr = StAR reporter signal changes without DAX1, counter-screen for DAX1 inhibitor project, cell-based, luminescence, AF-2 mutant SF-1, transactivation; inhibition, % at 6.8 µM; shares compounds with DAX1 inh-2; 78% of 2,400 active; AID 652136, 2013; HEK293 StAR-luciferase, SF-1 AF2 mutant;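 active means inhibition above the mean of all tested compounds plus 3 SD, cut at about 3% in these data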;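 further: 0% = DAX-1 transfected cells with DMSO and 100% = cells without DAX-1 with DMSO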
LXRb hcDAF ctr = LXR agonists, Gal4 luciferase reporter, confirmation, counter-screen for hcDAF-12 agonist project, cell-based, luminescence, HEK293, H. contortus campaign | shares compounds with hcDAF12 agonist | HEK293 Gal4-LXR tk-luc reporter, 24 h; normalized: DMSO 0%, positive control 100% | activation, % at 6.8 µM | 3,400 tested, under 10 active;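 active means mean percent activation of the reporter above a cutoff set as the average over tested compounds plus their standard deviation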
hcDAF12 ag = H. contortus DAF-12 receptor agonists, confirmation, cell-based, luminescence, HEK293, lit1-tk-luc, triplicate | shares compounds with hcDAF12 agonist | HEK293 hcDAF-12 lit1-tk-luc reporter; % of Δ7-dafachronic acid response | activation, % at 6.8 µM | 61% of 3,400 active | AID 743032, 2013;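 active means mean activation across triplicate tests above the threshold derived from the earlier primary screen, cut at about 5.5% in these data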;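 further: 0% = DMSO only wells and 100% = 3 µM Δ7-dafachronic acid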
hgDAF12 conf = H. glycines DAF-12 receptor agonists, confirmation, cell-based, luminescence, HEK293, GAL4-LBD fusion; HEK293 GAL4-hgDAF12 luciferase reporter, agonist mode; percent of butyrate response; AID 743050, 2013; 80% of 3,300 active; activation, % at 6.8 µM; shares compounds with hgDAF-12 ag;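 active means mean activation over triplicate wells above the hit cutoff derived from the earlier primary screen, cut at about 11% in these data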;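 further: 0% = DMSO low control and 100% = 2 mM sodium butyrate high control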
LXR ag 2 = LXR agonists, Gal4 luciferase reporter, confirmation, counter-screen for hgDAF-12 agonist project, cell-based, luminescence, HEK293, H. glycines campaign | shares compounds with hgDAF-12 ag | 24 h | activation, % at 6.8 µM | 3,300 tested, under 10 active | AID 743051, 2013;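 active means mean activation of the triplicate above a set limit carried over from the primary screen, none filed active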
* = called active by the depositor; x = no result shown. This is a sample that favours compounds with a hit; in the whole collection about 4.1% have one here.

SMILES	ssDAF-12 act	hgDAF-12 ag	DAX1 inh-1	PolyA inh	DAX1 inh-2	hcDAF12 agonist	DAX1 inh confirm	SF1 mutant ctr	hgDAF12 conf	LXR ag 2	others
Cc1nc(-c2ccc(NC(=O)c3ccco3)cc2)cs1	-1.8	-4.9	-5.4	-13.1	-0.3	-3.7	x	x	x	x
CCOC(=O)c1cccc(NC(=O)CN(C)S(=O)(=O)c2cc(OC)ccc2OC)c1	-1.3	0.8	x	x	-0.7	-2.9	x	x	x	x
Cc1cccc(-c2cccc3c4c([nH]c23)[C@@H]2C[C@H](N(C)C(=O)C3CCCCC3)[C@H]([C@H](C)O)CN2CC4)c1	-1.4	-2.6	x	x	0.2	1.6	x	x	x	x
CC(=O)Nc1ccc(Nc2nc(-c3sc(NC(C)=O)nc3C)cs2)cc1	-0.7	1.6	2.6	-1.3	-0.6	-2.6	x	x	x	x
Cc1cccc(-c2noc(-c3csc([C@@H]4C[C@H](O)[C@@H](CO)O4)n3)n2)c1	0.8	18.3*	x	x	9.8*	4.7	16.0*	9.5*	19.5*	1.0
COc1cc2ccccc2cc1C(=O)Nc1cccnc1	0.6	8.6	1.2	-15.3	0.8	3.3	x	x	x	x
CCOC(=O)c1ccccc1S(=O)(=O)N1CCN(c2nc(-c3cccs3)nc3ccccc23)CC1	-2.3	0.7	x	x	x	-4.6	x	x	x	x
O=C(Nc1ccc2c(c1)CCC2)Nc1ccccc1Cl	0.3	13.7*	0.6	-9.1	8.8*	3.2	9.8*	7.8*	21.6*	1.1
CCCCN1C(C)=CC(=C2C(=O)c3ccccc3C2=O)C=C1C	0.1	22.1*	0.7	-17.2	6.7*	7.5*	6.1*	2.7	11.6*	1.1	LXRb hcDAF ctr=2.0;hcDAF12 ag=10.6*
CCN=C1NN=C(c2c[nH]c3ccccc23)CS1	3.7*	15.4*	1.2	-6.5	4.9*	11.2*	12.2*	5.8*	20.0*	0.7	LXRb hcDAF ctr=1.3;hcDAF12 ag=11.9*
Cc1ccc(NC(=O)N2CCN(Cc3ccc4c(c3)OCO4)CC2)cc1	-1.2	-2.4	-0.9	-3.0	0.9	-0.1	x	x	x	x
COc1ccccc1/C=C/C(=O)Nc1ccc2c(c1)CCC2	1.4*	16.3*	3.5	-1.2	5.2*	6.7*	7.7*	7.5*	18.6*	0.9	LXRb hcDAF ctr=1.4;hcDAF12 ag=6.6*
O=[N+]([O-])c1ccccc1OCc1nc(-c2cccs2)no1	0.5	13.8*	2.2	-16.9	8.5*	4.5	11.3*	6.2*	14.2*	0.9
COC(=O)CCN(Cc1ccc(OC)cc1OC)S(=O)(=O)c1ccccc1Br	-1.1	-2.7	x	x	-1.3	-2.7	x	x	x	x
COC(=O)[C@]12C[C@H](CC(=O)NCCC(C)C)C(=O)N(Cc3ccco3)C1=C[C@H](C1CCCC1)O[C@@H]2C	-0.8	0.1	x	x	-0.3	-2.2	x	x	x	x
Cc1ccc(NCN2C(=O)c3ccccc3C2=O)c(C)n1	-0.5	0.1	x	x	0.5	1.9	x	x	x	x
CCN(C(=O)[C@@H](C1CC1)[C@@H](O)c1ccc(Cl)cc1)c1ccccc1	-0.8	3.3	x	x	-0.2	-2.4	x	x	x	x
O=C(Nc1nc2cc3c(cc2s1)OCCO3)c1ccco1	-1.9	-11.8	-4.8	-2.8	-8.3	-4.9	x	x	x	x
COc1ccc2cc3cc(C(=O)N4CCCCC4C)oc3nc2c1 (centres undefined)	0.3	14.0*	-0.5	-17.9	10.6*	3.7	10.1*	5.3*	17.3*	0.9
c1ccc2sc(Nc3nc4cc5c(cc4s3)OCO5)nc2c1	2.3*	17.9*	3.0	-16.8	5.4*	7.4*	12.1*	7.8*	17.3*	1.1	LXRb hcDAF ctr=1.4;hcDAF12 ag=8.2*
COc1ccc(NC(=O)CN(C)CC(=O)NCC(=O)Nc2ccc(F)cc2)cc1	-1.4	4.4	-1.2	-6.2	-0.3	2.4	x	x	x	x
O=C(Nc1ccc2c(c1)CCC2)c1ccccc1	0.3	16.9*	0.1	6.8	5.6*	6.0*	15.0*	6.5*	19.2*	1.1
CC(=O)c1sc(NC(=O)c2cccc(C)c2)nc1C	0.3	19.7*	7.0*	11.1	4.6*	5.4	5.9*	5.4*	15.2*	0.9
COc1ccc(N=C2C(=Nc3ccc(OC)cc3)N(c3ccccc3)C(=S)N2C(=O)c2ccc(Cl)cc2)cc1	-0.3	15.0*	-0.5	-24.9	4.5*	4.5	6.0*	5.8*	18.3*	0.8

Screening data (PubChem BioAssay)
